“And” between values parts separate entries of the source, which are not always exact repeats. Equal entries are not always repeated. About 79,000 compounds went through this panel and 15% of them were active in at least one assay; those are over-represented in the sample as a whole. More than one record can exist for a structure, and the calls need not agree. The source made the active and inactive calls. Cut-off read from the data, not from the text of the source: active = growth inhibition above about 70%; inactive = the rest.
Legend:
[1] = NCI Yeast Anticancer Drug Screen. Data for the rad50 strain (AID 155);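 note: 0% = growth of vehicle-only cultures of the same strain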; conditions: S. cerevisiae rad50 strain growth inhibition, stronger effect = higher value
How it was run: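 Vehicle-treated cultures provide the reference for the growth inhibition reported for compound-exposed, repair-deficient yeast.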

[2] = NCI Yeast Anticancer Drug Screen. Data for the mec2-1 strain (AID 157); conditions: S. cerevisiae mec2-1 strain, stronger effect = higher value
How it was run: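 Cells of the genetically defined mec2-1 yeast strain are incubated with test compound. Inhibition of growth is calculated against vehicle-treated controls.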

[3] = NCI Yeast Anticancer Drug Screen. Data for the sgs1 mgt1 strain (AID 161);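 note: 0% = growth of cultures given vehicle only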; conditions: S. cerevisiae sgs1 mgt1 strain, stronger effect = higher value
How it was run: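 Read-out: growth inhibition vs vehicle controls. Cells: mutant yeast strain deficient in DNA damage repair.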

[4] = NCI Yeast Anticancer Drug Screen. Data for the cln2 rad14 strain (AID 165);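 note: 0% = growth equal to vehicle treated cultures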; conditions: S. cerevisiae cln2 rad14 strain, stronger effect = higher value
How it was run: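 The screen exposed genetically defined yeast (cln2 rad14) to test compounds and scored growth inhibition relative to vehicle-treated controls.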

[5] = NCI Yeast Anticancer Drug Screen. Data for the bub3 strain (AID 167); conditions: S. cerevisiae bub3 mutant strain, stronger effect = higher value
How it was run: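 Mutant yeast screening strain plus compound; vehicle-treated cultures serve as the 0% inhibition reference.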

[6] = NCI Yeast Anticancer Drug Screen. Data for the wt2 strain (AID 169); conditions: S. cerevisiae wt2 strain growth inhibition, stronger effect = higher value
How it was run: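 Steps: yeast strain treated with compound; growth recorded; inhibition calculated relative to cultures given vehicle alone.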

[7] = NCI Yeast Anticancer Drug Screen. Data for the mlh1 rad18 strain (AID 175); conditions: S. cerevisiae mlh1 rad18 strain growth inhibition, stronger effect = higher value
How it was run: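 Compound-treated yeast growth, normalised to vehicle controls. Strain bears defined DNA repair mutations.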

[8] = at 5.0 µM (retest, dose inferred, filed as 0.5)
[9] = at 50.0 µM (retest, dose inferred, filed as 5.0)

O=c1[nH]c(SCc2c(Cl)c(Cl)c(Cl)c(Cl)c2Cl)nc(=S)[nH]1
growth inhibition [1, 8]: 1% (inactive) | growth inhibition [1, 9]: 76% (active) | growth inhibition ([1]; at 50.0 µM): 54.1% (inactive) | growth inhibition [2, 8]: 10% (inactive) | growth inhibition [2, 9]: 44% (inactive) | growth inhibition ([2]; at 50.0 µM): 38.8% (inactive) | growth inhibition [3, 8]: 3% (inactive) | growth inhibition [3, 9]: 95% (active) | growth inhibition ([3]; at 50.0 µM): 92.8% (active) | growth inhibition [4, 8]: -36% (inactive) | growth inhibition [4, 9]: 67% (inactive) | growth inhibition ([4]; at 50.0 µM): 43.1% (inactive) | growth inhibition [5, 8]: 14% (inactive) | growth inhibition [5, 9]: 55% (inactive) | growth inhibition ([5]; at 50.0 µM): 65.8% (inactive)

Clc1ccc2c(c1)[nH]c1c2nc2ccccn21
growth inhibition [1, 8]: 21% (inactive) | growth inhibition [1, 9]: 95% (active) | growth inhibition ([1]; at 50.0 µM): 62.9% (inactive) and 83.2% (active) | growth inhibition [2, 8]: 19% (inactive) | growth inhibition [2, 9]: 98% (active) | growth inhibition ([2]; at 50.0 µM): -11.3% (inactive) and 67.4% (inactive) | growth inhibition [3, 8]: 50% (inactive) | growth inhibition [3, 9]: 95% (active) | growth inhibition ([3]; at 50.0 µM): 19.4% (inactive) and 85.7% (active) | growth inhibition [4, 8]: 47% (inactive) | growth inhibition [4, 9]: 95% (active) | growth inhibition ([4]; at 50.0 µM): 25.2% (inactive) and 77.5% (active) | growth inhibition [5, 8]: 36% (inactive) | growth inhibition [5, 9]: 97% (active) | growth inhibition ([5]; at 50.0 µM): 15.2% (inactive) and 79.2% (active)

Cc1nc(N=C(N)N)nc2ccc3ccccc3c12
growth inhibition [1, 8]: 39% (inactive) | growth inhibition [1, 9]: 38% (inactive) | growth inhibition ([1]; at 50.0 µM): 80.8% (active) | growth inhibition [2, 8]: 43% (inactive) | growth inhibition [2, 9]: 69% (inactive) | growth inhibition ([2]; at 50.0 µM): 37.9% (inactive) | growth inhibition [3, 8]: -13% (inactive) | growth inhibition [3, 9]: 98% (active) | growth inhibition ([3]; at 50.0 µM): 64.7% (inactive) | growth inhibition [4, 8]: 62% (inactive) | growth inhibition [4, 9]: 99% (active) | growth inhibition ([4]; at 50.0 µM): 34.8% (inactive) | growth inhibition [5, 8]: -14% (inactive) | growth inhibition [5, 9]: 96% (active) | growth inhibition ([5]; at 50.0 µM): 63.9% (inactive) | growth inhibition ([6]; at 1.2 µM): 6% (inactive) | growth inhibition ([6]; at 3.7 µM): 12% (inactive) | growth inhibition ([6]; at 11.0 µM): 0% (inactive) | growth inhibition ([6]; at 33.0 µM): 30% (inactive) | growth inhibition ([6]; at 100.0 µM): 97% (active) | growth inhibition [7, 8]: 28% (inactive) | growth inhibition [7, 9]: 34% (inactive) | growth inhibition ([7]; at 50.0 µM): 69.6% (inactive)

N#CC1(C2SCCS2=O)C2=C(C(=O)c3ccccc3C2=O)N2CCCC21 (configuration not stated)
growth inhibition [1, 8]: 17% (inactive) | growth inhibition [1, 9]: 56% (inactive) | growth inhibition ([1]; at 50.0 µM): 76.8% (active) | growth inhibition [2, 8]: 14% (inactive) | growth inhibition [2, 9]: 49% (inactive) | growth inhibition ([2]; at 50.0 µM): 77.2% (active) | growth inhibition [3, 8]: 23% (inactive) | growth inhibition [3, 9]: 67% (inactive) | growth inhibition ([3]; at 50.0 µM): 83.8% (active) | growth inhibition [4, 8]: 14% (inactive) | growth inhibition [4, 9]: 40% (inactive) | growth inhibition ([4]; at 50.0 µM): 43.2% (inactive) | growth inhibition [5, 8]: 33% (inactive) | growth inhibition [5, 9]: 80% (active) | growth inhibition ([5]; at 50.0 µM): 70.2% (active)

Nc1cc2ccccc2cc1Br
growth inhibition [1, 8]: 43% (inactive) | growth inhibition [1, 9]: 73% (active) | growth inhibition ([1]; at 50.0 µM): 81% (active) | growth inhibition [2, 8]: 30% (inactive) | growth inhibition [2, 9]: 62% (inactive) | growth inhibition ([2]; at 50.0 µM): 42.9% (inactive) | growth inhibition [3, 8]: 14% (inactive) | growth inhibition [3, 9]: 26% (inactive) | growth inhibition ([3]; at 50.0 µM): 71.8% (active) | growth inhibition [4, 8]: 54% (inactive) | growth inhibition [4, 9]: 44% (inactive) | growth inhibition ([4]; at 50.0 µM): 41.6% (inactive) | growth inhibition [5, 8]: 22% (inactive) | growth inhibition [5, 9]: 52% (inactive) | growth inhibition ([5]; at 50.0 µM): 74.7% (active) | growth inhibition ([6]; at 1.2 µM): -13% (inactive) | growth inhibition ([6]; at 3.7 µM): -17% (inactive) | growth inhibition ([6]; at 11.0 µM): -17% (inactive) | growth inhibition ([6]; at 33.0 µM): 12% (inactive) | growth inhibition ([6]; at 100.0 µM): 97% (active) | growth inhibition [7, 8]: 40% (inactive) | growth inhibition [7, 9]: 82% (active) | growth inhibition ([7]; at 50.0 µM): 45% (inactive)

Nc1ccccc1Oc1ccc(Cl)cc1Cl
growth inhibition [1, 8]: 27% (inactive) | growth inhibition [1, 9]: 48% (inactive) | growth inhibition ([1]; at 50.0 µM): 92% (active) | growth inhibition [2, 8]: 37% (inactive) | growth inhibition [2, 9]: 61% (inactive) | growth inhibition ([2]; at 50.0 µM): 92.7% (active) | growth inhibition [3, 8]: -21% (inactive) | growth inhibition [3, 9]: 98% (active) | growth inhibition ([3]; at 50.0 µM): 93% (active) | growth inhibition [4, 8]: 22% (inactive) | growth inhibition [4, 9]: 98% (active) | growth inhibition ([4]; at 50.0 µM): 92.3% (active) | growth inhibition [5, 8]: -18% (inactive) | growth inhibition [5, 9]: 95% (active) | growth inhibition ([5]; at 50.0 µM): 92.3% (active) | growth inhibition ([6]; at 1.2 µM): -3% (inactive) | growth inhibition ([6]; at 3.7 µM): -16% (inactive) | growth inhibition ([6]; at 11.0 µM): -8% (inactive) | growth inhibition ([6]; at 33.0 µM): 95% (active) | growth inhibition ([6]; at 100.0 µM): 99% (active) | growth inhibition [7, 8]: 15% (inactive) | growth inhibition [7, 9]: 59% (inactive) | growth inhibition ([7]; at 50.0 µM): 92% (active)

CCC(C)c1ccc(O)c(C(C)CC)c1 (configuration not stated)
growth inhibition [1, 8]: 40% (inactive) | growth inhibition [1, 9]: 98% (active) | growth inhibition ([1]; at 50.0 µM): 58.9% (inactive) | growth inhibition [2, 8]: 57% (inactive) | growth inhibition [2, 9]: 98% (active) | growth inhibition ([2]; at 50.0 µM): 30.3% (inactive) | growth inhibition [3, 8]: -26% (inactive) | growth inhibition [3, 9]: 72% (active) | growth inhibition ([3]; at 50.0 µM): 45.8% (inactive) | growth inhibition [4, 8]: 15% (inactive) | growth inhibition [4, 9]: 60% (inactive) | growth inhibition ([4]; at 50.0 µM): 27.8% (inactive) | growth inhibition [5, 8]: 38% (inactive) | growth inhibition [5, 9]: 63% (inactive) | growth inhibition ([5]; at 50.0 µM): 68.7% (inactive) | growth inhibition ([6]; at 1.2 µM): -3% (inactive) | growth inhibition ([6]; at 3.7 µM): -13% (inactive) | growth inhibition ([6]; at 11.0 µM): -11% (inactive) | growth inhibition ([6]; at 33.0 µM): -1% (inactive) | growth inhibition ([6]; at 100.0 µM): 98% (active) | growth inhibition [7, 8]: 44% (inactive) | growth inhibition [7, 9]: 99% (active) | growth inhibition ([7]; at 50.0 µM): 58.9% (inactive)

C[n+]1c2cc(N)ccc2cc2ccc(N)cc21
growth inhibition [1, 8]: 55% (inactive) and 100% (active) | growth inhibition [1, 9]: 98% (active) and 99% (active) | growth inhibition ([1]; at 50.0 µM): 97.4% (active) and 75.2% (active) | growth inhibition [2, 8]: 11% (inactive) and 100% (active) | growth inhibition [2, 9]: 99% (active) and 100% (active) | growth inhibition ([2]; at 50.0 µM): 75.3% (active) and 79% (active) | growth inhibition [3, 8]: 3% (inactive) and -17% (inactive) | growth inhibition [3, 9]: 97% (active) and 44% (inactive) | growth inhibition ([3]; at 50.0 µM): 67.9% (inactive) and 78.2% (active) | growth inhibition [4, 8]: 10% (inactive) and 35% (inactive) | growth inhibition [4, 9]: 97% (active) and 64% (inactive) | growth inhibition ([4]; at 50.0 µM): 53.9% (inactive) and 39.6% (inactive) | growth inhibition [5, 8]: -1% (inactive) and -18% (inactive) | growth inhibition [5, 9]: 99% (active) and 88% (active) | growth inhibition ([5]; at 50.0 µM): 86.5% (active) and 81.6% (active) | growth inhibition ([6]; at 1.2 µM): -6% (inactive) | growth inhibition ([6]; at 3.7 µM): -12% (inactive) | growth inhibition ([6]; at 11.0 µM): 4% (inactive) | growth inhibition ([6]; at 33.0 µM): 25% (inactive) | growth inhibition ([6]; at 100.0 µM): 84% (active)

Reference: PubChem BioAssay (NCI)
